Bioassay records (PubChem)
Only some compounds are listed: those with a hit (about 1.8% of all), similar ones and a draw of the others.
PI4K2A inh: qHTS for small molecular inhibitors of PI4K2A | Phosphatidylinositol 4-kinase type 2-alpha (Homo sapiens), Q9BTU6 | purified PI4K2A, ADP-Glo luminescence, 1 h; stronger effect = lower value | activity change, negative = inhibition, % at 76.9 µM | 0.13% of 420,000 active | AID 1346378, 2018; in the data active = activity change below about -50%; inconclusive = mostly about -30% to -49%
Target sequence (Q9BTU6 whole entry, looked up): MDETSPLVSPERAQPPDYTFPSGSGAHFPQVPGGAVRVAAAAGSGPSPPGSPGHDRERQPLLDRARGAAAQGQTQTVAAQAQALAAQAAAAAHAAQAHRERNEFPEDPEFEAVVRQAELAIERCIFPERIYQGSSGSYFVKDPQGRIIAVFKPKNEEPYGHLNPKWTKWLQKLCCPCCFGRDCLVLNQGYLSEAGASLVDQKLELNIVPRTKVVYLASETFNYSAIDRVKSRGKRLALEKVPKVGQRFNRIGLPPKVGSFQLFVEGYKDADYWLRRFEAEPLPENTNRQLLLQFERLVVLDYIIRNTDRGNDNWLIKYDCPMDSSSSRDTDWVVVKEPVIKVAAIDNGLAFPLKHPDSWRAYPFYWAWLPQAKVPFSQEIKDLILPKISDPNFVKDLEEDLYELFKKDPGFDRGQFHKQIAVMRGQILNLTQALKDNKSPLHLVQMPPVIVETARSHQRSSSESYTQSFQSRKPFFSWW
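Compounds are screened against recombinant PI4K2A using PI as substrate and ATP, the latter dispensed at 300 microM. Reactions run one hour at ambient temperature before ADP-Glo detection; full inhibition defined by wells lacking enzyme.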
CtBP-E1A inh: qHTS Assay for Inhibitors of the CtBP/E1A Interaction; AlphaScreen GST-E1A/His-CtBP binding, 1536-well; stronger effect = lower value; activity change, % (concentration not given with the values); 0.49% of 340,000 active; AID 651724, 2012
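Homogeneous bead-based format: GST-tagged E1A captured on glutathione donor beads, His-tagged CtBP on nickel acceptor beads; compounds precede bead addition by 2 h at 37 °C.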
PI5P4K alpha inh: qHTS for Inhibitors of phosphatidylinositol 5-phosphate 4-kinase (PI5P4K) | PI5P4Kalpha enzyme, ADP-Glo luminescence, 60 min; stronger effect = lower value | 1.2% of 330,000 active | max response, % | Phosphatidylinositol 5-phosphate 4-kinase type-2 alpha (Homo sapiens), P48426; active = max response of -50% or lower; inconclusive = between -30% and -50%; inactive = -30% or higher; also: value at the top dose of about 77 µM
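ADP-Glo luminescence end-point read after a 60 min room-temperature kinase reaction of PI5P4Kalpha plus substrate, initiated with ATP at 5 microM final. Buffer: 0.038 M HEPES pH 7.4, EGTA, 0.1% CHAPS, 5% DMSO.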
pAkt inh: HTS Assay for Inhibitors of Akt Phophorylation: Primary Screen; 0.32% of 360,000 active; activity change, % for hits at 50 µM; Neuro2A IGF-stimulated pAkt S473 HTRF, 20 min; stronger effect = lower value; AID 651550, 2012; in the data active = activity change below about -80%; inconclusive = mostly about -51% to -80%
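Neuro2A cells (4,500/well, DMEM with 0.5% FBS) were treated with compound at a single 50 µM final concentration, stimulated with 6 nM IGF for 20 min at 37 °C, and lysed. Phospho-Akt Ser473 was read by HTRF as 665/615 ratio ×10^4.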
Six1-Eya2 inh: qHTS Assay for Inhibitors of the Six1/Eya2 Interaction | activity change, % (test concentration not listed) | Homeobox protein SIX1 (Homo sapiens) + Protein phosphatase EYA2 (Homo sapiens), … | 0.56% of 360,000 active | AlphaScreen GST-Six1/His-Eya2 binding, biochemical; stronger effect = lower value
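Compounds are tested against tagged Six1 and Eya2 proteins bridged by glutathione donor and nickel acceptor beads; after a one-hour incubation at 37 °C without light, AlphaScreen emission is recorded.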
Each line names hits and unclear results; the compound was inactive in the other large screens. Rule as the data show it, unless noted: active = activity change below about -65%; inconclusive = mostly about -30% to -63%; inactive = weaker than that.

Cc1ccccc1Nc1c(-c2ccccn2)nc2ccccn12	Six1-Eya2 inh -91 (no result: CtBP-E1A inh)
COc1ccc(Br)cc1CNC(=O)CSc1cc(=O)n(C)c2ccccc12	none (no result: CtBP-E1A inh, PI5P4K alpha inh, pAkt inh, Six1-Eya2 inh)
Cc1cc(C)nc(SC2=CS(=O)(=O)c3ccccc32)n1	none
COC(=O)CSc1nnc(-c2ccc(S(=O)(=O)N3CCCC3)cc2)n1C	none (no result: PI5P4K alpha inh)
CC1(c2nnc(Cc3ccccc3)o2)CC(c2ccccc2[N+](=O)[O-])=NO1 (configuration not stated)	PI5P4K alpha inh -51
COc1ccc(CNC(=O)COC(=O)Cc2ccsc2)cc1	none
CC(C)CCn1c(N2CCOCC2)nc2c1c(=O)n(CC(N)=O)c(=O)n2C	none
NC(=O)c1ccc(Oc2ccc(-c3nnco3)cc2)c([N+](=O)[O-])c1	none
COc1cc(C(=O)N/N=C/c2ccc3c(c2)c2ccccc2n3C)ccc1O	Six1-Eya2 inh inconclusive
CCOC(=O)c1cc2c(ccc3ccccc32)oc1=O	none
CCOC(=O)Cc1c(C)nc2c(-c3ccccc3)c(C)[nH]n2c1=O	none (no result: PI5P4K alpha inh)
COC(=O)c1c(C)c2c(C)cc3ccccn3c-2c1C(=O)OC	CtBP-E1A inh inconclusive, pAkt inh -104.2%, Six1-Eya2 inh inconclusive
CN(C)c1ccc(N=Nc2ccccc2C(=O)OCC(=O)NCC2CCCCC2)cc1	CtBP-E1A inh -68, Six1-Eya2 inh -74
CCCCCCCCCCCCN1[C@@H](CC(=O)OC)c2cc(F)cc(F)c2S1(=O)=O	none
COc1ccccc1N1CCN(Cc2cc(Br)c(O)c3ncccc23)CC1	CtBP-E1A inh -85, Six1-Eya2 inh -92
Cc1c(CN(C)C)c2c(n1Cc1ccccc1)C(=O)c1ccc(Br)cc1-2	CtBP-E1A inh inconclusive, Six1-Eya2 inh -65.2
CCS(=O)(=O)c1ccc(N=Nc2ccc(O)c3ncccc23)c(OC)c1	CtBP-E1A inh -93, Six1-Eya2 inh -83
O=C(COC(=O)c1cccs1)c1ccccc1	pAkt inh -127%
COc1ccc(Cl)cc1C(=O)OCC(=O)c1c(N)n(C)c(=O)n(C)c1=O	PI4K2A inh -71
Cc1ccc(OCC(=O)c2ccc(Cl)s2)c([N+](=O)[O-])n1	PI5P4K alpha inh -56
COc1ccc(-c2ccc(C(=O)NCc3ccc(N(C)C)cc3)c3occc23)c(C)c1	CtBP-E1A inh -66, Six1-Eya2 inh -65
CN1CCN(S(=O)(=O)Cc2ccccc2Cl)CC1	none
CC(C)c1ccc(NC(=O)Nc2nnc([C@@H]3C[C@H](O)[C@@H](CO)O3)s2)cc1	none
COc1cccc(N=Nc2c(=O)[nH]n3c(=O)c4c([nH]c23)CCC4)c1	PI5P4K alpha inh inconclusive, Six1-Eya2 inh inconclusive
N/C(=N/OC(=O)c1ccccc1Cl)c1nonc1N	PI4K2A inh -54
O=c1[nH]c2cc3c(cc2cc1CN(Cc1cccnc1)Cc1nnnn1Cc1ccco1)OCCO3	none (no result: PI5P4K alpha inh)
O=C(O)CSc1ccc(NC(=O)Nc2ccccc2F)cc1	PI4K2A inh -53.8, PI5P4K alpha inh inconclusive (no result: CtBP-E1A inh)
COc1ccccc1NC(=O)c1cccc(S(=O)(=O)N2CCOCC2)c1	none
COc1cccc(-c2nnc(SCC(=O)Nc3ccc4c(c3)OCCO4)n2Cc2ccco2)c1	pAkt inh -114%, Six1-Eya2 inh inconclusive
Clc1nc(-c2ccccn2)nc2scc(-c3ccccc3)c12	Six1-Eya2 inh -73
CCOP(=O)(c1ccccc1)c1nc(-c2ccc(F)cc2)oc1N1CCCCC1 (configuration not stated)	pAkt inh -130.3%
CCOC(=O)C1=CC[C@@H](c2ccc(F)cc2)N(S(=O)(=O)c2ccc(C)cc2)[C@H]1c1ccccc1	none
COc1ccccc1OCC(=O)N/N=C(\C)c1ccc2ccccc2c1	PI5P4K alpha inh -68
N#Cc1ccc(-c2ccc(OCC(=O)Nc3cccnc3)cc2)cc1	none
O=c1[nH]c(N/N=C/c2ccc(O)cc2)nc2ccccc12	CtBP-E1A inh -68.4, PI5P4K alpha inh inconclusive, Six1-Eya2 inh inconclusive
Cn1c2ccccc2c2ccc3c(c21)C(=O)C=CC3=O	CtBP-E1A inh inconclusive, PI5P4K alpha inh -72.4, Six1-Eya2 inh inconclusive
Nc1ccc(Oc2ncccn2)cc1	PI4K2A inh -54, Six1-Eya2 inh inconclusive (no result: CtBP-E1A inh)
O=C1C(=C(I)I)c2ccccc2-c2ccccc21	PI4K2A inh -57.6
CCN1C(=O)/C(=C2/C=Cc3ccccc3N2CC)SC1=S	Six1-Eya2 inh -83.9 (no result: CtBP-E1A inh)
C=CCOC(=O)C1=C(C)NC(SC)=C(C#N)C1c1ccc(OCC)cc1 (configuration not stated)	none
COc1ccc(S(=O)(=O)Nc2ccc3c(c2)C(=O)N([C@@H](C)CO)C[C@@H](C)[C@H](CN(C)C(=O)CCCN(C)C)OCCCC[C@H](C)O3)cc1	none
COc1ccc(Cc2nnc(N/N=C/c3ccc(O)cc3)[nH]c2=O)cc1OC	CtBP-E1A inh -91.2, Six1-Eya2 inh -81.7
CCN(CC)S(=O)(=O)c1ccc(C(=O)NCCSc2c(-c3ccc(C)cc3)[nH]c3ccccc23)cc1	none (no result: CtBP-E1A inh, PI5P4K alpha inh, pAkt inh, Six1-Eya2 inh)
Cc1ccc(/C(=N/Nc2ncnc3ccccc23)C(=O)O)cc1	CtBP-E1A inh -77, PI5P4K alpha inh inconclusive, Six1-Eya2 inh -84
CCCCN(C)C(=O)CCC(=O)Nc1ccc2nc(N3CCOCC3)cc(C)c2c1	none (no result: PI5P4K alpha inh)
O=C(O)c1cc(N2C(=O)C3CC=CCC3C2=O)ccc1NCc1cccnc1 (configuration not stated)	pAkt inh -116.0%
N[C@@H](Cc1cc(I)c(Oc2cc(I)c(O)c(I)c2)c(I)c1)C(=O)O	PI5P4K alpha inh -62
CCC(=O)NC1=C(NC(C)c2ccccc2)C(=O)c2ccccc2C1=O (configuration not stated)	none
CCOC(=O)CC1=NS(=O)(=O)c2ccccc2N1	pAkt inh -106%
CCOC(=O)C1(Cc2ccc(OC)cc2)CCN(C(=O)c2cc(C)on2)CC1	none (no result: CtBP-E1A inh)
COc1ccc(-n2cnnc2)cc1	pAkt inh -122.7%
O=C(NCCN1CCN(C(=O)c2cccc(OC(F)F)c2)CC1)c1cccc(OC(F)F)c1	none
CC(C)CCC1(C)NC(=O)N(CC(=O)Nc2ccc3c(c2)OCCO3)C1=O (configuration not stated)	none
O=C(N/N=C/c1ccccn1)c1cc(C2CC2)[nH]n1	CtBP-E1A inh -68.4, Six1-Eya2 inh inconclusive
CCCn1c(N2CCN(C(=O)Nc3ccccc3)CC2)nc2ccccc21	none
